In article PMC11006913:

biological target: HOXB9 (Homo sapiens, UniProt P17482 171-250); test: PBM; 200 nM protein, PBS; details: dsDNA, one strand shown
Sequence (P17482 171-250): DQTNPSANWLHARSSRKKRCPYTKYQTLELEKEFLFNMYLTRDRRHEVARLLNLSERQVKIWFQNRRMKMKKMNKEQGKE

Sequence | binding signal
AGCATCCG | 8.73 upbm affinity estimate (log intensity, higher = more binding, comparable within an allelic series)
AGGTCTGG | 8.57 upbm affinity estimate (log intensity, higher = more binding, comparable within an allelic series)
ACACCCAG | 8.47 upbm affinity estimate (log intensity, higher = more binding, comparable within an allelic series)
CCGATCGG | 8.53 upbm affinity estimate (log intensity, higher = more binding, comparable within an allelic series)
GCGGGTGA | 8.45 upbm affinity estimate (log intensity, higher = more binding, comparable within an allelic series)
GAAGCGGC | 8.36 upbm affinity estimate (log intensity, higher = more binding, comparable within an allelic series)
AGGGCGTG | 8.4 upbm affinity estimate (log intensity, higher = more binding, comparable within an allelic series)
CCACGCCG | 8.38 upbm affinity estimate (log intensity, higher = more binding, comparable within an allelic series)
GGCGCAGA | 8.62 upbm affinity estimate (log intensity, higher = more binding, comparable within an allelic series)
AGCGCGCC | 8.53 upbm affinity estimate (log intensity, higher = more binding, comparable within an allelic series)
CCCGTCTC | 8.32 upbm affinity estimate (log intensity, higher = more binding, comparable within an allelic series)
CGTGGCTC | 8.18 upbm affinity estimate (log intensity, higher = more binding, comparable within an allelic series)
CCCCGGAC | 8.48 upbm affinity estimate (log intensity, higher = more binding, comparable within an allelic series)
GCCTCCGC | 8.05 upbm affinity estimate (log intensity, higher = more binding, comparable within an allelic series)
GTCCGGCA | 8.51 upbm affinity estimate (log intensity, higher = more binding, comparable within an allelic series)
GACATAAA | 11.7 upbm affinity estimate (log intensity, higher = more binding, comparable within an allelic series)
AGACGCGG | 8.58 upbm affinity estimate (log intensity, higher = more binding, comparable within an allelic series)
CGCCGGGA | 8.44 upbm affinity estimate (log intensity, higher = more binding, comparable within an allelic series)
CCAGACCG | 8.51 upbm affinity estimate (log intensity, higher = more binding, comparable within an allelic series)
CAGGGGCC | 8.25 upbm affinity estimate (log intensity, higher = more binding, comparable within an allelic series)

biological target: HOXB9 (Homo sapiens, UniProt P17482 171-250, R186Q); test: PBM; 200 nM protein, PBS; details: dsDNA, one strand shown
Sequence (P17482 171-250 R186Q): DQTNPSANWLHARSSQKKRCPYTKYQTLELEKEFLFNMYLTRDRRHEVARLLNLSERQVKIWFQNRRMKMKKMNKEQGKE

Sequence | binding signal
CCACGTCG | 8.57 upbm affinity estimate (log intensity, higher = more binding, comparable within an allelic series)
GGAACCCC | 8.46 upbm affinity estimate (log intensity, higher = more binding, comparable within an allelic series)
GGAGCTAC | 8.53 upbm affinity estimate (log intensity, higher = more binding, comparable within an allelic series)
CCTGCGGC | 8.19 upbm affinity estimate (log intensity, higher = more binding, comparable within an allelic series)
CCCGCGAG | 8.39 upbm affinity estimate (log intensity, higher = more binding, comparable within an allelic series)
CGTGGACC | 8.63 upbm affinity estimate (log intensity, higher = more binding, comparable within an allelic series)
CGGCGCCA | 8.51 upbm affinity estimate (log intensity, higher = more binding, comparable within an allelic series)
CTCCCGCC | 8.4 upbm affinity estimate (log intensity, higher = more binding, comparable within an allelic series)
ACCGGCCT | 8.47 upbm affinity estimate (log intensity, higher = more binding, comparable within an allelic series)
CCTTCGCG | 8.78 upbm affinity estimate (log intensity, higher = more binding, comparable within an allelic series)
CGAAGGAC | 8.58 upbm affinity estimate (log intensity, higher = more binding, comparable within an allelic series)
GCCACTCC | 8.8 upbm affinity estimate (log intensity, higher = more binding, comparable within an allelic series)
GCAGCCCC | 8.5 upbm affinity estimate (log intensity, higher = more binding, comparable within an allelic series)
GCACCGCC | 8.25 upbm affinity estimate (log intensity, higher = more binding, comparable within an allelic series)
GAGCGCAA | 8.48 upbm affinity estimate (log intensity, higher = more binding, comparable within an allelic series)
CAATCAAC | 9.93 upbm affinity estimate (log intensity, higher = more binding, comparable within an allelic series)
GGACCTAC | 8.62 upbm affinity estimate (log intensity, higher = more binding, comparable within an allelic series)
AGGAACCC | 8.24 upbm affinity estimate (log intensity, higher = more binding, comparable within an allelic series)
AGCATCCG | 8.71 upbm affinity estimate (log intensity, higher = more binding, comparable within an allelic series)

Sequence | binding signal
AGGTCTGG | 8.64 upbm affinity estimate (log intensity, higher = more binding, comparable within an allelic series)
ACACCCAG | 8.52 upbm affinity estimate (log intensity, higher = more binding, comparable within an allelic series)
CCGATCGG | 8.57 upbm affinity estimate (log intensity, higher = more binding, comparable within an allelic series)
GCGGGTGA | 8.62 upbm affinity estimate (log intensity, higher = more binding, comparable within an allelic series)
GAAGCGGC | 8.37 upbm affinity estimate (log intensity, higher = more binding, comparable within an allelic series)
AGGGCGTG | 8.53 upbm affinity estimate (log intensity, higher = more binding, comparable within an allelic series)
CCACGCCG | 8.41 upbm affinity estimate (log intensity, higher = more binding, comparable within an allelic series)
GGCGCAGA | 8.63 upbm affinity estimate (log intensity, higher = more binding, comparable within an allelic series)
AGCGCGCC | 8.54 upbm affinity estimate (log intensity, higher = more binding, comparable within an allelic series)
CCCGTCTC | 8.4 upbm affinity estimate (log intensity, higher = more binding, comparable within an allelic series)
CGTGGCTC | 8.26 upbm affinity estimate (log intensity, higher = more binding, comparable within an allelic series)
CCCCGGAC | 8.49 upbm affinity estimate (log intensity, higher = more binding, comparable within an allelic series)
GCCTCCGC | 8.16 upbm affinity estimate (log intensity, higher = more binding, comparable within an allelic series)
GTCCGGCA | 8.52 upbm affinity estimate (log intensity, higher = more binding, comparable within an allelic series)
GACATAAA | 11.3 upbm affinity estimate (log intensity, higher = more binding, comparable within an allelic series)
AGACGCGG | 8.55 upbm affinity estimate (log intensity, higher = more binding, comparable within an allelic series)
CGCCGGGA | 8.47 upbm affinity estimate (log intensity, higher = more binding, comparable within an allelic series)
CCAGACCG | 8.43 upbm affinity estimate (log intensity, higher = more binding, comparable within an allelic series)
CAGGGGCC | 8.25 upbm affinity estimate (log intensity, higher = more binding, comparable within an allelic series)
